Compounds without any hit were thinned out: in the full panel of roughly 83,000, 20% have a hit.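 Single-dose data. Exposure time 48 hours. Values below 10 considered active.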 Activity calls are given as the source filed them.
System: SF-295 CNS
Test: NCI-60 one-dose screen, 48 h (100 = growth as untreated, 0 = no growth, -100 = all killed)
Conditions: 10 µM unless noted

**Q.** `COc1ccc(/C=N/NC(=O)c2c(N)nn(C)c2Nc2ccccc2)cc1` was tested. Which growth did it give?
**A.** Its growth is 9.85% (active).

**Q.** Which growth does the source give for `Fc1ccc2nc(-c3cnn4cccnc34)sc2c1` here?
**A.** Its growth is 100% (inactive).

**Q.** For `O=C(/C=C/c1cccc(F)c1)c1cccc(OCCCCOc2cccc(C(=O)/C=C/c3cccc(F)c3)c2)c1`, which growth is on record?
**A.** Its growth is 105% (inactive).

**Q.** Which growth does the source give for `O=C(COc1ccc(/C=C2\C(=O)Nc3ccc(Cl)cc32)cc1)Nc1ccc(Cl)cc1` here?
**A.** Its growth is 59.2% (inactive).

**Q.** `O=C(Nc1cccc(Cl)c1)Nc1nc2cc([N+](=O)[O-])ccc2o1` was tested. Which growth did it give?
**A.** The growth was 51% (inactive).

**Q.** For `COc1ccc(NC(=O)CCCCCCNC(=O)C(O)(O)C(F)(F)F)cc1`, which growth is on record?
**A.** Its growth is 24.3% (inactive).

**Q.** Which growth does the source give for `CC(=O)N(O)CCCCCNC(=O)CCC(=O)N(O)CCCCCNC(=O)CCC(=O)N(O)CCCCCN(CCCCCCCCCC[P+](c1ccccc1)(c1ccccc1)c1ccccc1)CCCCCCCCCC[P+](c1ccccc1)(c1ccccc1)c1ccccc1` here?
**A.** Its growth is 12.7% (inactive).

**Q.** `Cc1cc(Br)ccc1-n1cc(C#N)c(N)c1C(=O)c1ccc(Br)cc1` was tested. Which growth did it give?
**A.** The growth was 98.5% (inactive).

**Q.** Which growth does the source give for `CN(C)S(=O)(=O)c1ccc(-c2nc(C(Cl)Cl)nc3cc(-c4ccccc4)nn23)cc1` here?
**A.** Its growth is 86.7% (inactive).

**Q.** `CN1CCN(c2ccc(Nc3nc(NCCNC(=O)c4ccc(F)cc4)c4sccc4n3)cc2)CC1` was tested. Which growth did it give?
**A.** The growth was 61% (inactive).

**Q.** For `O=[N+]([O-])c1ccc(NC(=S)NNC(=S)Nc2ccc(Br)cc2)cc1`, which growth is on record?
**A.** Its growth is 72.6% (inactive).

**Q.** With `C/C(=N\NC(=O)/C=C/CC(=O)O)c1nnn(-c2ccc([N+](=O)[O-])cc2)c1C` as the compound, how does the growth read?
**A.** Its growth is 97% (inactive).

**Q.** With `CN1CCN(c2ccc(Nc3nc(NCCCNS(=O)(=O)c4ccc(F)cc4)c4sccc4n3)cc2)CC1` as the compound, how does the growth read?
**A.** The growth was 32.4% (inactive).

Reference: PubChem BioAssay (NCI)
